Results as given in the supplement of paper PMC12494721.

What was measured:
Details in all cases: incubation time: 27 h, anaerobic, 37 °C;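 for the amine columns active = adjusted P below 0.05 in both replicates with a change the same way and a mean fold change under 0.8 or over 1.25; inactive = the rest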
[1] = test system: Clostridium sporogenes DSM 1664; assay: growth (OD595) fold change vs plate DMSO controls (fold change (ratio)); higher = more growth
In short: (§1)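 The reported measure is growth: the fold change against the median of DMSO controls on the plate. Absorbance at 595 nm from anaerobic 96-well mGAM cultures grown for 27 h at 37 °C was blank-subtracted, corrected for background with 20 µM compound solutions in water, and converted to OD with a calibration factor of 5. Fold changes above 1.5 appear as NA, and values are the mean of 2 biological replicates.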

Escherichia coli IAI1 [2] = assay: as above
In short: as §1

[3] = test system: Klebsiella aerogenes DSM 30053; assay: as above
In short: as §1

[4] = test system: Ruminococcus gnavus DSM 108212; assay: as above
In short: as §1

[5] = test system: Klebsiella aerogenes DSM 30053; assay: fold change of Histamine concentration vs plate DMSO controls (fold change (ratio)); higher = more amine produced, active = hit call of the paper (significant change in both replicates, either direction)
In short: (§2)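 Amines were quantified by LC–triple-quadrupole MS in dynamic MRM mode against external calibration curves, with drift correction within each batch. The samples were whole anaerobic mGAM cultures of four gut bacterial strains, grown for 27 h at 37 °C in 80 µL wells and extracted with cold acetonitrile/methanol with 0.1% formic acid, then centrifuged. Values are reported as fold change over DMSO controls on the same plate. The mean of 2 biological replicates is given.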

[6] = test system: Clostridium sporogenes DSM 1664; assay: fold change of Tryptamine concentration vs plate DMSO controls (fold change (ratio)); higher = more amine produced, active = hit call of the paper (significant change in both replicates, either direction)
In short: as §2

[7] = test system: Ruminococcus gnavus DSM 108212; assay: as above
In short: as §2

Escherichia coli IAI1 [8] = assay: fold change of Putrescine concentration vs plate DMSO controls (fold change (ratio)); higher = more amine produced, active = hit call of the paper (significant change in both replicates, either direction)
In short: as §2

[9] = test system: Klebsiella aerogenes DSM 30053; assay: as above
In short: as §2

Escherichia coli IAI1 [10] = assay: fold change of Cadaverine concentration vs plate DMSO controls (fold change (ratio)); higher = more amine produced, active = hit call of the paper (significant change in both replicates, either direction)
In short: as §2

[11] = test system: Klebsiella aerogenes DSM 30053; assay: as above
In short: as §2

[12] = test system: Ruminococcus gnavus DSM 108212; assay: fold change of 2-Phenylethylamine concentration vs plate DMSO controls (fold change (ratio)); higher = more amine produced, active = hit call of the paper (significant change in both replicates, either direction)
In short: as §2

Compound	growth [1]	growth (Escherichia coli IAI1 [2])	growth [3]	growth [4]	fold change of Histamine concentration [5]	fold change of Tryptamine concentration [6]	fold change of Tryptamine concentration [7]	fold change of Putrescine concentration (Escherichia coli IAI1 [8])	fold change of Putrescine concentration [9]	fold change of Cadaverine concentration (Escherichia coli IAI1 [10])	fold change of Cadaverine concentration [11]	fold change of 2-Phenylethylamine concentration [12]
Brc1c(NC2=NCCN2)ccc2nccnc12 [Brimonidine L-tartrate] (20 µM)	0.988	1.06	0.999	1.03	0.928 (inactive)	1.07 (inactive)	0.885 (inactive)	0.973 (inactive)	0.971 (inactive)	0.919 (inactive)	1.06 (inactive)	1.05 (inactive)
O=C(N/N=C/c1ccc([N+](=O)[O-])o1)c1ccc(O)cc1 [Nifuroxazide] (20 µM)	1.11	1.03	0.907	1.2	1.01 (inactive)	0.998 (inactive)	0.89 (inactive)	0.759 (active)	0.954 (inactive)	1.58 (active)	1.02 (inactive)	0.626 (active)
NCC[C@H](O)C(=O)N[C@@H]1C[C@H](N)[C@@H](O[C@H]2O[C@H](CN)[C@@H](O)[C@H](O)[C@H]2O)[C@H](O)[C@H]1O[C@H]1O[C@H](CO)[C@@H](O)[C@H](N)[C@H]1O [Amikacin hydrate] (20 µM)	0.793	0.983	0.78	0.735	0.601 (active)	0.812 (inactive)	0.911 (inactive)	1 (inactive)	0.992 (inactive)	0.922 (inactive)	0.982 (inactive)	0.972 (inactive)
O=C1NCCN1c1ncc([N+](=O)[O-])s1 [Niridazole] (20 µM)	0.0129	1.09	0.756	0.0406	1.11 (inactive)	0.0363 (active)	0.0455 (active)	1.44 (inactive)	1.03 (inactive)	1.97 (active)	1.02 (inactive)	0.0533 (active)
Nc1ccc(S(=O)(=O)NC(=O)c2ccccc2)cc1 [Sulfabenzamide] (20 µM)	1.18	1.07	1.05	1.1	0.998 (inactive)	1.07 (inactive)	1.04 (inactive)	0.947 (inactive)	0.991 (inactive)	0.967 (inactive)	1.01 (inactive)	1.09 (inactive)
NNC(=O)c1ccncc1 [Isoniazid] (20 µM)	1.22	1.01	0.936	0.727	1.03 (inactive)	1.05 (inactive)	0.851 (inactive)	1.03 (inactive)	0.991 (inactive)	1.01 (inactive)	0.988 (inactive)	0.844 (inactive)
